Here are results for twelve compounds from PubChem BioAssay.

The structures appear in SMILES notation. Activity calls are given as the source filed them.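 Rule for the calls, unless noted: active = superoxide response below 65% of plate, a cut near 3 SD across the whole screen; inactive = the rest.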

Assay [1] in a line: inhibitors of CD8+ T cell-vesicle binding, pilot screen, LFA-1/ICAM-1 modulator project, MLPCN validation set, flow cytometry (AID 2523;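 active = response below a set limit, under 55% cells CD8-positive and vesicle-bound, and CD8 cells' 90th-percentile brightness under 279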;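 for vesicle binding response: mean PE anti-B7-1 fluorescence of CD8+ cells relative to row control; 100% = QL9-loaded vesicles with DMSO vehicle in the same plate row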). Particulars: 2C mouse CD8+ T cells, at 7 µM, stronger effect = lower value; double positive events: measured here: CD8+/vesicle+ event percentage. For orientation: Flow cytometry measures light scatter and fluorescence of single cells or particles in a stream.

Assay [2] deals with Integrin beta-1 (Homo sapiens) + Integrin alpha-4 (Homo sapiens) (UniProt P13612+P05556). The assay is described as follows: inhibition of HUTS-21 binding to VLA-4, pilot screen, VLA-4 allosteric modulator project, U937 cells, HUTS-21 mAb, flow cytometry, validation set (AID 2674;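 active = inhibition above 50%, about 3 SD of the validation set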;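 note: antibody binding induced by the VLA-4 ligand LDV present at three times its Kd; 0% = LDV ligand with antibody and no compound and 100% = antibody without LDV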). Particulars: HUTS-21 LIBS mAb binding, at 6.7 µM, stronger effect = higher value, binding induced by LDV ligand.

Assay [3] in a line: superoxide lowering in aged yeast cells, pilot screen, validation compound set (AID 2706).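 Note: yeast exposed to compound for one week at 30 degrees C before staining; 100% = mean of all compound wells on the same plate.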 The note with it: S. cerevisiae aging, superoxide DHE fluorescence; at 10 µM, stronger effect = lower value.
For assay [4], the target named is Beta-adrenergic receptor kinase 1 (Homo sapiens) (UniProt P25098). Nature of the assay: GRK2 binders displacing RNA aptamer, biochemical, validation, human GRK2, bead flow cytometry (AID 488806;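 active = aptamer binding inhibition above 30%, about 3 SD of noise from non-fluorescent compounds; inactive = inhibition at or below 30%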). Particulars: bead-bound GRK2, FAM-aptamer displacement, at 10 µM, stronger effect = higher value.
The target of assay [5] is Beta-2 adrenergic receptor (Homo sapiens) (UniProt P07550). Nature of the assay: beta2AR agonists driving receptor internalization, pilot screen, cell-based, FAP fluorogen, flow cytometry, validation set (AID 504459;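 active = percent response above 42, roughly 3 SD of non-fluorescent test compounds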;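 note: agonist-driven loss of surface beta2AR via internalization measured by FAP dye flow cytometry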). Particulars: Am2.2-beta2AR cells, FAP surface receptor flow cytometry; at 10 µM; stronger effect = higher value.
The target in assay [6] is AP-2 complex subunit beta (Homo sapiens) (UniProt P63010). The assay is described as follows: inhibitors of arrestin peptide binding to AP2, pilot screen, biochemical, validation set, GST-AP2 beads, flow cytometry (AID 504541;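 active = inhibition above 54%, about 3 SD of non-fluorescent compounds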;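 note: AP2 carries R879A mutation and is captured from E. coli lysate; bead-bound FITC arrestin peptide fluorescence measuring arrestin peptide binding to AP2; 0% = DMSO wells and 100% = excess unlabeled arrestin peptide control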). Particulars: FITC arrestin peptide, at 10 µM, stronger effect = higher value, AP2 beta2 appendage fragment, R879A mutant.
Assay [7] can be described thus: yeast V-ATPase proton transport modulators, S. cerevisiae, pHLuorin, HTS validation (AID 504600; in the data active = response above about 15%;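 note: plate controls were DMSO for no effect and reference compound for full effect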). Particulars: S. cerevisiae pHLuorin cytosolic pH, at 10 µM, stronger effect = higher value.
The test system of assay [8] is anti-desmoglein-3 scFv antibody binding to human DSG3. The assay is described as follows: inhibitors of anti-DSG3 scFv binding to DSG3, pilot screen, biochemical, validation compound set, bead-based, flow cytometry (AID 588368;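 active = binding below the plate cutoff, the plate median minus 3 SD, with a reading above zero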;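 note: signal is the median channel fluorescence of bead-bound GFP antibody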). Particulars: Protein G beads, DSG3-Fc, scFv-GFP binding, at 10 µM, stronger effect = lower value.
The nature of assay [9]: inhibitors of fungal efflux pumps CDR1, CDR2, MDR1, pilot screen, validation compound set, multiplex, phenotypic (AID 588506;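 active = efflux inhibition above 0.42, the validation set average plus 4 SD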;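 note: Nile Red retained in cells so higher fluorescence means more efflux inhibition; 0 = negative control wells and 1 = enniatin B 25 µM full block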). Particulars: S. cerevisiae pump-expressing triplex, Nile Red efflux flow cytometry; at 10 µM; stronger effect = higher value; the pumps come from Candida albicans.
Assay [10] deals with ATP-binding cassette sub-family B member 6 (Homo sapiens) (UniProt Q9NP58). The assay is described as follows: ABCB6 transporter inhibitors, pilot screen, K562-ABCB6 cells, flow cytometry, validation set (AID 588550;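 active = inhibition above the screen-wide mean plus 3 SD, about 51%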;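 note: 0% = DMSO wells and 100% = benzethonium chloride 70 µM positive control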). The note with it: K562-ABCB6 porphyrin accumulation, 1 h, at 10 µM, stronger effect = higher value.
Assay [11] in a line: promoters of myeloid differentiation in arrested cells, primary screen, cell-based, GFP/MAC1 double positive, flow cytometry, validation set (AID 588685;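 active = differentiation response of at least 50%, scaled between solvent and reference control, from cells with both markers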;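 note: compound exposure lasts four days before antibody staining and flow analysis; 0% = DMSO wells and 100% = 5 µM fulvestrant positive control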). The note with it: ER-HoxA9 marrow cells, stronger effect = higher value, normalized: vehicle 0, fulvestrant 100.

Beta-2 adrenergic receptor (Homo sapiens), sequence (P07550 whole entry, looked up): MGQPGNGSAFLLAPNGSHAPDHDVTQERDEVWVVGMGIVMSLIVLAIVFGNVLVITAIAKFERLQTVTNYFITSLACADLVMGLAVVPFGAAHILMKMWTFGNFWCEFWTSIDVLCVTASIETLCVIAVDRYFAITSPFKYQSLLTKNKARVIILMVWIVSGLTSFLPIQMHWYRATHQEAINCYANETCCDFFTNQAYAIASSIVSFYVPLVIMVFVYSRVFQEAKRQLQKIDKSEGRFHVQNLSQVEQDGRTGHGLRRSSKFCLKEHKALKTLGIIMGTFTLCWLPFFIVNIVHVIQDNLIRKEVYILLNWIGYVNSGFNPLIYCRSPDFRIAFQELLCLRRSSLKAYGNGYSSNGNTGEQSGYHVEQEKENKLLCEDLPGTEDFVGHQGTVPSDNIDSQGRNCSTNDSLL
Integrin beta-1 (Homo sapiens) + Integrin alpha-4 (Homo sapiens), sequence (P05556 whole entry, looked up): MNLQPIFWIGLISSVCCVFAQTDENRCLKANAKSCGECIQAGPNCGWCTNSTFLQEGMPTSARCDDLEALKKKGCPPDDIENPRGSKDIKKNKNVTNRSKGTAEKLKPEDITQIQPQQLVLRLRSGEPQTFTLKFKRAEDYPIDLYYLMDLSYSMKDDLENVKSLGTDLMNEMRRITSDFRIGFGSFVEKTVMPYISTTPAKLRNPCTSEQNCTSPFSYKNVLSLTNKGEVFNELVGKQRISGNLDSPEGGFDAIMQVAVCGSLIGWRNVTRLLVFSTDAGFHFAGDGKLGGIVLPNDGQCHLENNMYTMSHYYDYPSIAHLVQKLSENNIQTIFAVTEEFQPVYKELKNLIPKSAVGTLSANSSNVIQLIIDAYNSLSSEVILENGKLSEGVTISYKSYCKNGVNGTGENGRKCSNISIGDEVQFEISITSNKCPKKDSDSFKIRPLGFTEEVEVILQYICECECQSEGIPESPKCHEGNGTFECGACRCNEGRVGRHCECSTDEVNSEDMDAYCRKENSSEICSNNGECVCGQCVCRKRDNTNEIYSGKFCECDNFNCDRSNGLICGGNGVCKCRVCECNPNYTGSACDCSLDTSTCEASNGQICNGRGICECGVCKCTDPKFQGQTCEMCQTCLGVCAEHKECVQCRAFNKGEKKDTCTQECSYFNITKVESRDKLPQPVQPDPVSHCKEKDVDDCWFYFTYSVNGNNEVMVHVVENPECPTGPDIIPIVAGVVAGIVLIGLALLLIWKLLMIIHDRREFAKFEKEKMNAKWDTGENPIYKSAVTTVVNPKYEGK
Integrin beta-1 (Homo sapiens) + Integrin alpha-4 (Homo sapiens), sequence (P13612 whole entry, looked up): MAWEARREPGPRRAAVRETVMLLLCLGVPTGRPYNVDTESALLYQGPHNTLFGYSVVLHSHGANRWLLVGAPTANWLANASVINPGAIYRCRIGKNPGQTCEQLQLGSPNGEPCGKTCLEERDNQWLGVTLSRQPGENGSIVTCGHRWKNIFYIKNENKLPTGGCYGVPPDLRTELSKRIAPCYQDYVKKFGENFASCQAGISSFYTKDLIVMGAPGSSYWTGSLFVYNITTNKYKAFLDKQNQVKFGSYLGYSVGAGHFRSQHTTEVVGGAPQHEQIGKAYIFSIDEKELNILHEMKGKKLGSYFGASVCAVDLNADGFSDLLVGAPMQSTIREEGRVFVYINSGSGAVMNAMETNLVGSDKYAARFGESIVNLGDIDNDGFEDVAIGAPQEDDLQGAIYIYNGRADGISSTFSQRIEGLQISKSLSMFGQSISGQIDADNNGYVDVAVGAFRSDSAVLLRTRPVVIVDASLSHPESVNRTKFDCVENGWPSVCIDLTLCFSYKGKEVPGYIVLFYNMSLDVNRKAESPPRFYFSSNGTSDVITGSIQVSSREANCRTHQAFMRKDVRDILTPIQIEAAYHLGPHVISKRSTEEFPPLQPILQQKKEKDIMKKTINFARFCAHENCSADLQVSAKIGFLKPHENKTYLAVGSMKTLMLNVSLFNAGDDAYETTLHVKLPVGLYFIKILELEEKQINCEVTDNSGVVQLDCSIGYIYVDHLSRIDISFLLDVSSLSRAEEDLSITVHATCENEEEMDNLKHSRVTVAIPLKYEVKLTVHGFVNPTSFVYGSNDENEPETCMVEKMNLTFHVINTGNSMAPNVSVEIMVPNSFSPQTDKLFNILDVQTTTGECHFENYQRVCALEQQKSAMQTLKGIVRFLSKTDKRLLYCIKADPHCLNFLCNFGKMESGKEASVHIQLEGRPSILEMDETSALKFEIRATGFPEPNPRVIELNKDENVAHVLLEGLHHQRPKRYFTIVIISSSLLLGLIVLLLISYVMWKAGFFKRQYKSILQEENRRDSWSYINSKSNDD
ATP-binding cassette sub-family B member 6 (Homo sapiens), sequence (Q9NP58 whole entry, looked up): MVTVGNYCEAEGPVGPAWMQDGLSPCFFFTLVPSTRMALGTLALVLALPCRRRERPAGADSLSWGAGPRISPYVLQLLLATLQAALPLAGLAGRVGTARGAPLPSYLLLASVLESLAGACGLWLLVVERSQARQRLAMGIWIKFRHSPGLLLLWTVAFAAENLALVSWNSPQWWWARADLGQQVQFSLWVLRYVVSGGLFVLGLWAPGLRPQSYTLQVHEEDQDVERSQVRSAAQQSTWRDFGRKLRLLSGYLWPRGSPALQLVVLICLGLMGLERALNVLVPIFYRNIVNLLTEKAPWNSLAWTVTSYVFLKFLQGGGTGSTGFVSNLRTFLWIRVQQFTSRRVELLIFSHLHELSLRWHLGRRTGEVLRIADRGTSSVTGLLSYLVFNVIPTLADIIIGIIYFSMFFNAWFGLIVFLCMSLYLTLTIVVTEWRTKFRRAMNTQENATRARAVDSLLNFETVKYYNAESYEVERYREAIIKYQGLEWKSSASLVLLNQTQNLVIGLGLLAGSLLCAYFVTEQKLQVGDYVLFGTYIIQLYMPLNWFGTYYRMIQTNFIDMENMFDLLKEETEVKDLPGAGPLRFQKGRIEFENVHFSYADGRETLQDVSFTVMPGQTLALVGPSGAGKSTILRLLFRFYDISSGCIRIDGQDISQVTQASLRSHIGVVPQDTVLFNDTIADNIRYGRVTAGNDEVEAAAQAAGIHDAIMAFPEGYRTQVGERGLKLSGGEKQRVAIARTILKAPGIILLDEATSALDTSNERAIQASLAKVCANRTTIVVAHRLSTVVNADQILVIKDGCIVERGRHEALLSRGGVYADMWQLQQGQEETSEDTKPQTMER
AP-2 complex subunit beta (Homo sapiens), sequence (P63010 whole entry, looked up, the tested form may be a part, one chain of several): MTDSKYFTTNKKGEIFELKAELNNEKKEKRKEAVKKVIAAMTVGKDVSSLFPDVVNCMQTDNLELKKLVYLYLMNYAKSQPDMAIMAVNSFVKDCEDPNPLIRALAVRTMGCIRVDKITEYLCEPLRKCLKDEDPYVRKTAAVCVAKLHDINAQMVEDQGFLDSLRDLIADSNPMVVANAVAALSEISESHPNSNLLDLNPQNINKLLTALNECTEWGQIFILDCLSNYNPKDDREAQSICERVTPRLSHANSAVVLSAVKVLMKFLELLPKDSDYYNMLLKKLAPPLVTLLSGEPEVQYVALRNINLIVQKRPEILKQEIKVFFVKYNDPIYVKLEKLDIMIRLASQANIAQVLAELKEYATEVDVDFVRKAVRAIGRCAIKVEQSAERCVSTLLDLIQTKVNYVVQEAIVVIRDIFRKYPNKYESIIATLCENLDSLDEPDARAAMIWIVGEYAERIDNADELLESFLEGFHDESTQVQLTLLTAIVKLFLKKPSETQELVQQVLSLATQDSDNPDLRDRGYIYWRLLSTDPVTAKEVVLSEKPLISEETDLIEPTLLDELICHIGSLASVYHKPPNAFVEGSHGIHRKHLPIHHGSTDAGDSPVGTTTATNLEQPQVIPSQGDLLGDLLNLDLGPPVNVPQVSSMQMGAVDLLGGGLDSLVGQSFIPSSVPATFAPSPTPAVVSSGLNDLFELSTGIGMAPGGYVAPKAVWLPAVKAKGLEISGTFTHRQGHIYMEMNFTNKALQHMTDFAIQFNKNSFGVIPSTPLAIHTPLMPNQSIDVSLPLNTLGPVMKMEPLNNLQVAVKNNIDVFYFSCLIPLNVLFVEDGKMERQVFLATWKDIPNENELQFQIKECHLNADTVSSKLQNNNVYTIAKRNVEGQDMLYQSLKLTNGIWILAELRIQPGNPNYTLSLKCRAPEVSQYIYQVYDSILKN
Beta-adrenergic receptor kinase 1 (Homo sapiens), sequence (P25098 whole entry, looked up): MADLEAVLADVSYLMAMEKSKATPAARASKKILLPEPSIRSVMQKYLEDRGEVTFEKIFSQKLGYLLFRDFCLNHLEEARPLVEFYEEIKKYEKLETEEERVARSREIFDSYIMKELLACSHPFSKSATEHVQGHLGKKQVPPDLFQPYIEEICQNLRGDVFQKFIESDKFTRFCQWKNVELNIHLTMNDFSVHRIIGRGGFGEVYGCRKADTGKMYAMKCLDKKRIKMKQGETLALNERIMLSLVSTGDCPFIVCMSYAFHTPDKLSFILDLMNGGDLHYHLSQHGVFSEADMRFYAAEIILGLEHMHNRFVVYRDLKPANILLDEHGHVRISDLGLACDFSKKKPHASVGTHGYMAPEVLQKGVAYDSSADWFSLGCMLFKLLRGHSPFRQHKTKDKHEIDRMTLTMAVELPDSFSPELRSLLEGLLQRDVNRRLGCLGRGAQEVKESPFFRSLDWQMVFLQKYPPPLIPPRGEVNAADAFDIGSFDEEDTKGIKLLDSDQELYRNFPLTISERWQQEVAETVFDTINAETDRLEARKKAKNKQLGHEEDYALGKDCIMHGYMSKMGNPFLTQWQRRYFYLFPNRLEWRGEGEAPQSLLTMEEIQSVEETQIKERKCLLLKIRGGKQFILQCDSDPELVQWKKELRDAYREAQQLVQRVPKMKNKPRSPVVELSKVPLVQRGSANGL

Turning to `COc1ccccc1C(=O)N=C1NC(=O)CC2C(=O)NCCN12` (centres undefined), the double positive events in assay [1] came out at 63.2%. Besides, the vesicle binding response in [1] is 245% (inactive). Also, the inhibition in assay [2] is 6.4% (inactive); in assay [6], 0.24% (inactive); in assay [10], 9% (inactive). Also, the superoxide response (% of plate) in [3] is 100% (inactive). The aptamer binding inhibition in assay [4] was 0% (inactive). Moreover, the response in assay [5] was -0.52% (inactive); in assay [7], -0.05% (inactive). Besides, the binding (% of control) in [8] was 103% (inactive). For the same compound, the efflux inhibition (fraction of control) in [9] is 0.08 (inactive). Besides, the differentiation response in assay [11] was -8.8% (inactive).

Consider `O=c1c2ccccc2nc2n1-c1ccccc1CCC2`, for which the double positive events in [1] came to 64.2%. Moreover, in assay [1], the vesicle binding response is 201% (inactive). In addition, the inhibition was 13% (inactive) in assay [2], -5.56% (inactive) in [6] and 0% (inactive) in [10]. Besides, the superoxide response (% of plate) in [3] is 96.9% (inactive). In addition, the aptamer binding inhibition in assay [4] was 1% (inactive). Also, the figures for the response in [5] and in [7] were -9.83% (inactive) and 0.74% (inactive), respectively. In [8], the binding (% of control) was 99.2% (inactive). Moreover, the efflux inhibition (fraction of control) in assay [9] was -0.23 (inactive). Moreover, in assay [11], the differentiation response was 1.22% (inactive).

For `O=C(/C=C/c1ccccc1)/C=C/c1ccccc1`, the double positive events in assay [1] is 69.3%. Further, the vesicle binding response in [1] was 434% (inactive). Also, the inhibition was 21.4% (inactive) in assay [2], -3.48% (inactive) in assay [6] and 2% (inactive) in assay [10]. Further, the superoxide response (% of plate) in assay [3] is 105% (inactive). Also, in [4], the aptamer binding inhibition was 2% (inactive). The figures for the response in assay [5] and in assay [7] were 48.5% (active) and 0.62% (inactive), respectively. The binding (% of control) in [8] is 96.6% (inactive). The efflux inhibition (fraction of control) in assay [9] is -0.17 (inactive). In addition, the differentiation response in assay [11] was -16.8% (inactive).

`NC12CC3CC(C1)CC(O)(C3)C2`: in assay [1], the double positive events was determined as 65.4%. Also, the vesicle binding response in assay [1] was 201% (inactive). Moreover, the inhibition in assay [2] is 2.66% (inactive); in assay [6], -6.38% (inactive); in [10], 11% (inactive). The superoxide response (% of plate) in assay [3] is 95.4% (inactive). In assay [4], the aptamer binding inhibition is 3% (inactive). Moreover, the response was -10% (inactive) in assay [5] and 2.64% (inactive) in assay [7]. In [8], the binding (% of control) was 99% (inactive). Further, the efflux inhibition (fraction of control) in [9] was 0.14 (inactive). The differentiation response in assay [11] was 4.15% (inactive).

As for `CCSc1nc(O)c(C2OC(=O)c3c2ccc(OC)c3OC)c(=O)n1CC` (centres undefined), the double positive events in [1] was 69.4%. For the same compound, the vesicle binding response in assay [1] is 289% (inactive). In addition, the figures for the inhibition in [2], in assay [6] and in [10] were -1.79% (inactive), -2.62% (inactive) and 109% (active), respectively. Moreover, the superoxide response (% of plate) in assay [3] was 86.4% (inactive). Moreover, the aptamer binding inhibition in [4] is 2% (inactive). The response in [5] was 15.5% (inactive); in assay [7] it was -1.36% (inactive). The binding (% of control) in assay [8] was 101% (inactive). Also, the efflux inhibition (fraction of control) in assay [9] is 0.12 (inactive). Besides, in assay [11], the differentiation response was 20% (inactive).

The compound `COc1ccc(C(=O)/C=C2/c3ccccc3CC(C)(C)N2C)cc1` displayed a double positive events in assay [1] of 59.8%. In assay [1], the vesicle binding response is 124% (inactive). Moreover, the inhibition in assay [2] is 2.93% (inactive); in assay [6] it was -8.96% (inactive); in [10] it was 7% (inactive). Besides, the superoxide response (% of plate) in assay [3] is 99% (inactive). In assay [4], the aptamer binding inhibition is 3% (inactive). The response is 23.7% (inactive) in assay [5] and -3.68% (inactive) in [7]. For the same compound, in assay [8], the binding (% of control) is 98.3% (inactive). The efflux inhibition (fraction of control) in assay [9] was -0.25 (inactive). In addition, the differentiation response in assay [11] was -7.5% (inactive).

In [1], `CCOc1ccc(CC2c3cc(OCC)c(OCC)cc3CCN2C(=O)CN2CCN(C)CC2)cc1OCC` (centres undefined) returned a double positive events of 61.7%. The vesicle binding response in assay [1] is 160% (inactive). Moreover, the inhibition in assay [2] is -11.3% (inactive); in assay [6], 5.19% (inactive); in assay [10] it was 4% (inactive). For the same compound, the superoxide response (% of plate) in assay [3] is 82.4% (inactive). For the same compound, the aptamer binding inhibition in assay [4] was 0% (inactive). For the same compound, the response is -8.24% (inactive) in assay [5] and -5.23% (inactive) in assay [7]. Moreover, the binding (% of control) in [8] is 108% (inactive). Besides, the efflux inhibition (fraction of control) in assay [9] was -0.04 (inactive). In assay [11], the differentiation response was -3.02% (inactive).

With `CCN1C(=O)C(CC(=O)Nc2ccc(F)cc2)N(Cc2ccc3c(c2)OCO3)C1=S` (centres undefined), the double positive events in [1] was found to be 56.3%. For the same compound, the vesicle binding response in assay [1] is 124% (inactive). Further, the inhibition in assay [2] is 7.76% (inactive); in assay [6], -7.91% (inactive); in assay [10], 4% (inactive). In [3], the superoxide response (% of plate) is 101% (inactive). Also, the aptamer binding inhibition in assay [4] is 0% (inactive). The response in [5] is 22.9% (inactive); in [7] it was 0.48% (inactive). Besides, the binding (% of control) in assay [8] was 107% (inactive). The efflux inhibition (fraction of control) in assay [9] was 0.44 (active). The differentiation response in assay [11] is 58.4% (active).

Compound `COc1ccc(C(=O)Nc2nc3ccccc3c(=O)[nH]2)cc1` had a double positive events in [1] of 65.5%. In [1], the vesicle binding response was 352% (inactive). For the same compound, the inhibition is 3.67% (inactive) in [2], 4.94% (inactive) in assay [6] and 4% (inactive) in [10]. In assay [3], the superoxide response (% of plate) is 84.4% (inactive). Also, the aptamer binding inhibition in assay [4] was 0% (inactive). The response in assay [5] was 37.4% (inactive); in assay [7], -8.54% (inactive). The binding (% of control) in [8] is 99.1% (inactive). Moreover, the efflux inhibition (fraction of control) in assay [9] is -0.03 (inactive). For the same compound, in assay [11], the differentiation response is 0% (inactive).

On to `C#CCN(C)Cc1ccccc1`, for which the double positive events in assay [1] is 66.2%. Further, the vesicle binding response in [1] is 248% (inactive). In addition, the inhibition in [2] is -2.82% (inactive); in assay [6] it was -10.1% (inactive); in assay [10] it was 2% (inactive). Also, the superoxide response (% of plate) in assay [3] was 102% (inactive). The aptamer binding inhibition in assay [4] is 2% (inactive). For the same compound, the values for the response in [5] and in assay [7] were -26.9% (inactive) and -1.24% (inactive), respectively. Moreover, in [8], the binding (% of control) is 99.9% (inactive). Also, the efflux inhibition (fraction of control) in assay [9] is -0.04 (inactive). Further, in [11], the differentiation response is -8.93% (inactive).

Regarding `CNCCc1ccccn1`, in assay [1], the double positive events was found to be 60%. Moreover, the vesicle binding response in [1] was 212% (inactive). For the same compound, the inhibition in assay [2] was 15.1% (inactive); in [6], -12.3% (inactive); in assay [10], 1% (inactive). The superoxide response (% of plate) in assay [3] was 122% (inactive). The aptamer binding inhibition in assay [4] is -6% (inactive). Also, the response in assay [5] is -19.8% (inactive); in [7], -10.1% (inactive). In assay [8], the binding (% of control) is 100% (inactive). Besides, the efflux inhibition (fraction of control) in assay [9] was 0 (inactive). Besides, the differentiation response in assay [11] is 2.89% (inactive).

Turning to `CN1[C@@H](CC(=O)c2ccccc2)CCC[C@H]1C[C@H](O)c1ccccc1`, in [1], the double positive events amounted to 61.3%. In [1], the vesicle binding response is 176% (inactive). Further, the inhibition is 6.4% (inactive) in [2], -9.53% (inactive) in assay [6] and 3% (inactive) in assay [10]. Further, in assay [3], the superoxide response (% of plate) was 93.3% (inactive). Moreover, in [4], the aptamer binding inhibition is 4% (inactive). Further, the response was 12.9% (inactive) in assay [5] and 3.14% (inactive) in assay [7]. Moreover, in [8], the binding (% of control) is 103% (inactive). In addition, the efflux inhibition (fraction of control) in assay [9] is -0.06 (inactive). Besides, the differentiation response in assay [11] was -0.8% (inactive).

Usually inhibition stands for the relative decrease from the control value, in per cent.
